# According to the supplement of paper PMC6555819:
# Experiments:
# Experiment in all cases: PBM binding z-score (relative to random genomic background probes); higher = stronger binding; sequences stand for … in GC…GCGATTGACAGCGTAGAATGAAGG
# [1] = tested on: FXR:RXRa (NR concentration 270 nM, RXRa partner concentration 90 nM)
# Method in brief: (§1)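 Probes were double-stranded and carried 34-nt variable regions with direct-repeat seeds, single-nucleotide variants, half-site ablations and random human genomic background sequences, printed on custom Agilent 4×180K protein-binding microarrays. Arrays were incubated 1 h with ligand-free nuclear receptor dimers in PBS pH 7.4, 2% milk, 0.02% Triton X-100, 1 mM DTT, 0.2 mg/mL BSA and 0.4 mg/ml salmon testes DNA. Antibodies against each partner (one per run) detected binding, and scanned fluorescence was regression-normalized. Binding z-scores use the random background probes as reference.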
# [2] = tested on: LXRa:RXRa (NR concentration 270 nM, RXRa partner concentration 90 nM)
# Method in brief: as §1
# [3] = tested on: LXRa homodimer (NR concentration 270 nM)
# Method in brief: as §1
# [4] = tested on: LXRb:RXRa (NR concentration 270 nM, RXRa partner concentration 90 nM)
# Method in brief: as §1
# [5] = tested on: LXRb homodimer (NR concentration 270 nM)
# Method in brief: as §1
# [6] = tested on: PPARa:RXRa (NR concentration 270 nM, RXRa partner concentration 90 nM)
# Method in brief: as §1
# [7] = tested on: PPARg:RXRa (NR concentration 180 nM, RXRa partner concentration 90 nM)
# Method in brief: as §1
# [8] = tested on: PPARg:RXRa 270nM:90nM, anti-RXR (NR concentration 270 nM, RXRa partner concentration 90 nM)
# Method in brief: as §1
# [9] = tested on: PPARg:RXRa 30nM:10nM, anti-RXR (NR concentration 30 nM, RXRa partner concentration 10 nM)
# Method in brief: as §1
# [10] = tested on: PPARg:RXRa 90nM:30nM, anti-RXR (NR concentration 90 nM, RXRa partner concentration 30 nM)
# Method in brief: as §1
# [11] = tested on: PPARg:RXRa DBDmut IVT, anti-RXR (DBD mutation: RXRa K156A/R161A, NR concentration 270 nM, RXRa partner concentration 90 nM)
# Method in brief: as §1
# [12] = tested on: PPARg:RXRa IVT, anti-PPARg (NR concentration 270 nM, RXRa partner concentration 90 nM)
# Method in brief: as §1
# [13] = tested on: PPARg DBDmut:RXRa IVT, anti-PPARg (DBD mutation: PPARg1 K132A/R137A, NR concentration 270 nM, RXRa partner concentration 90 nM)
# Method in brief: as §1
# [14] = tested on: PPARg DBDmut IVT, anti-PPARg (DBD mutation: PPARg1 K132A/R137A, NR concentration 270 nM)
# Method in brief: as §1
# [15] = tested on: PPARg homodimer (NR concentration 180 nM)
# Method in brief: as §1
# [16] = tested on: PXR:RXRa (NR concentration 270 nM, RXRa partner concentration 90 nM)
# Method in brief: as §1
# [17] = tested on: PXR homodimer (NR concentration 270 nM)
# Method in brief: as §1
# [18] = tested on: RARa:RXR (NR concentration 270 nM, RXRa partner concentration 90 nM)
# Method in brief: as §1
# [19] = tested on: RARa homodimer (NR concentration 270 nM)
# Method in brief: as §1
# [20] = tested on: RARb:RXRa (NR concentration 270 nM, RXRa partner concentration 90 nM)
# Method in brief: as §1
Sequence,PBM binding z-score [1],PBM binding z-score [2],PBM binding z-score [3],PBM binding z-score [4],PBM binding z-score [5],PBM binding z-score [6],PBM binding z-score [7],PBM binding z-score [8],PBM binding z-score [9],PBM binding z-score [10],PBM binding z-score [11],PBM binding z-score [12],PBM binding z-score [13],PBM binding z-score [14],PBM binding z-score [15],PBM binding z-score [16],PBM binding z-score [17],PBM binding z-score [18],PBM binding z-score [19],PBM binding z-score [20]
AGAATGAGGTTAAGATCAGAGAAACAGAATACAT,2.3,2.12,0.0426,1.9,-0.125,3.61,2.54,2.18,0.874,1.71,2.25,2.51,1.54,1.04,0.538,1.22,0.611,2.03,0.226,1.86
ATCTCTAGGGAAAGTTCAGTGAAAGATCGATAGA,0.806,1.28,0.993,0.942,0.681,1.42,0.591,1.84,0.725,1.51,0.291,0.739,0.561,0.968,1.06,1.52,1.46,1.38,1.07,2.61
TCTTGTAGAGCAGCAGGTTAAGAAAGCTGGCCAA,-0.000312,-0.0132,-1.04,-0.257,-1.45,0.529,-0.553,1.04,1.29,1.01,1.09,0.666,-0.321,-1.03,-0.986,-0.26,-1.07,-0.139,-0.879,-0.156
CCTAGGTGGTCAAGGTCACACACGCTATAGGTAC,4.58,3.67,1.51,3.57,0.536,4.35,3.72,3.83,1.19,2.85,1.34,3.54,0.368,0.561,4.82,4.24,1.58,4.44,1.3,4.22
CGTCCAAGGTGAATGCTAGGTCAGTGAAAGCATT,0.506,1.19,0.158,0.617,-0.905,1.73,0.352,0.668,-0.499,0.352,2.03,2.41,-0.677,-0.549,0.968,0.776,-0.645,1.8,-0.245,2.42
GTACCAAGGTGAATAGGTCGATGATGAGTAGGCG,0.682,0.499,-0.251,0.484,-0.293,1.89,1.69,1.53,0.803,1.28,1.55,2.61,0.551,-0.172,1.08,0.477,0.109,1.13,0.983,2.01
ATCTCTAGGTAAGACTCAGTTAAGTGAAGAACGC,0.573,0.359,0.508,0.191,0.75,0.00438,0.0664,-0.0342,0.242,-0.00989,1.7,1.21,0.936,1.52,0.709,0.115,0.648,0.211,1.29,0.0635
CGAACTAGGTCATTGCCAGGACAGTGAATAGTAA,3.98,2.75,0.491,1.6,-0.019,4.39,6.96,6.06,3.25,5.51,8.25,7.95,1.34,0.503,1.04,1.4,0.261,1.87,0.423,3.44
TAGCCTAGGTCATGGGCTAGTATACCACGCGAAC,4.37,3.22,-0.104,1.86,-0.806,4.16,3.61,3.3,0.951,2.07,1.15,3.37,0.577,-0.926,1.36,1.6,-0.606,2.74,-0.439,3.86
ACTATTAGTTGGGACGAGGGCAACCGATAGGTTG,0.251,0.126,-0.235,0.0169,0.305,0.354,0.695,0.305,0.0129,0.225,-0.0902,0.659,0.777,0.502,0.934,0.478,0.579,0.451,0.563,1.03
CGAACTAGGTCAAGGAGAGTGAATCTCCGCACGC,2.98,1.99,-0.412,1.17,-0.521,4.25,7.01,6.29,3.34,5.99,8.29,7.9,1.48,0.243,0.896,0.744,-0.41,1.44,-0.0147,3.74
ATCTCCAGGTAAAGTTCAGTGAAAGATCGATAGA,1.54,2.1,1.98,1.55,1.25,2.02,1.2,2.62,1,1.91,0.492,0.889,1.11,0.586,1.7,2.32,2.13,1.81,1.45,2.78
CCTTACGGGGCACGAGGTTATAGCACGACGAGCG,0.567,0.879,-0.304,0.509,-0.823,2.26,2.22,2.19,0.265,1.49,1.87,2.38,0.9,-1.3,0.427,0.836,-0.487,1.6,-0.309,1.9
ACTAGCAGGCAAAGGGTCACTCAAGATTAGTCCG,2.62,2.93,0.422,2.94,-0.218,4.2,5.28,5.86,4.68,6.43,0.313,2.76,-0.0407,-1.05,2.82,3.4,0.241,4.35,1.42,3.42
CCTACCGGGCCAAAAAGGTCATTGATGCCGATAA,3.51,4.28,3.75,4.21,0.286,4.55,1.69,3,0.292,1.97,-0.0213,1.89,-0.195,-1.09,3.48,5,5.72,5.47,1.6,3.96
GCTACTTGGTCAGTAAAAGGTCACACACCGGTCG,3.65,4.51,4.98,4.37,1.61,4.59,3.39,4.65,2.3,4.1,1.59,3.24,0.501,1.24,5.33,5.09,1.32,6.09,2.99,4.23
ACTATTAGCTGACTTAGGGCAACCGATACGACGC,0.00773,-0.128,0.194,-0.149,0.546,-0.0754,0.886,0.11,-0.102,0.0192,0.43,0.75,1.05,1.38,0.825,-0.173,-0.168,0.142,1.14,0.676
AGAACGAGGGCAATGAGTTGATCGCACGGGTGGC,0.0662,0.0988,-0.712,-0.452,-0.58,1.33,1.16,0.618,-0.283,0.0795,2.79,2.63,0.67,0.015,-0.315,1.75,5.1,0.134,-0.671,2
ATATGTAGGTAAAGGGTCATTCAGGTTGGTTCGC,4.11,4.04,2.46,3.97,1.17,6.53,11.1,9.65,9.28,10.5,7.14,7.26,2.33,1.19,3.33,5.22,2.87,5.04,2.48,3.53
ACAGACAGGTGATGAAGGTAACGCAGGCTATCAT,-0.062,-0.206,-0.481,-0.283,-0.516,-0.00302,0.871,0.114,-0.0221,0.00481,-0.0406,0.365,-0.0492,0.0429,-0.243,-0.376,0.103,-0.27,-0.271,0.179
CAAACTAGGACAAGAGGTCAAAGTCCGCTTCCCG,4.96,5.72,5.89,4.83,1.83,5.48,5.75,6.56,4.76,6.29,5.17,5.25,1.06,0.504,3.1,5.45,2.97,5.92,0.963,4
TCGAGTATGTTAGTCGGGGCATTCAGCCAACATA,-0.336,-0.354,-0.761,0.103,-0.713,-0.0801,-0.372,0.0519,0.966,0.691,0.962,0.119,-0.528,-0.979,-0.491,-0.224,-0.529,-0.247,-0.841,0.204
CCTACTGGGCCATCAGGTCACTGATATCAACGTT,1.21,0.856,0.277,1.45,-0.523,2.54,3.22,3.98,1.37,3.37,4.97,5.45,-0.0281,-0.141,0.904,1.44,0.0492,1.94,-0.142,2.33
AGCCAAAGTTCATCTAGGTAACGTAAGATATGCT,6.68,6.25,5.31,3.78,1.41,4.86,5.36,5.53,2.27,4.72,0.587,3.45,1.13,0.579,3.87,5.16,6.7,3.87,2.24,4.94
CCTACTGGGCTACGAAAGGTCATTGATTCAGTGA,3.53,6.04,6.54,4.66,0.251,4.28,2.77,4.36,2.08,3.64,3.98,3.65,-0.45,0.321,3.32,5.08,1.74,5.44,0.708,3.88
TACCCTAGGTCATGCGGGCCAGTATAGTGTCGGC,4.4,6.5,8.1,3.42,2.52,3.62,3.01,2.92,0.448,1.71,1.96,3.63,0.136,-0.0789,0.581,1.72,0.593,2.37,0.299,3.93
ATATGTAGGTTATCGGGTCATCCAGTTTGCGCAT,3.4,3.29,1.73,3.26,1.22,5.15,7.35,6.27,3.9,5.79,7.5,7.73,3.61,3.11,3.09,3.98,5.45,4.35,1.79,2.96
CTCGAAAGGTCGTGCTCAGGTGATTATACCAAAC,4.98,4.19,0.561,3.64,0.429,4.83,2.63,3.52,0.939,2.35,0.733,1.72,1.57,0.403,2.1,3.55,0.276,4.32,0.268,3.86
